A number with no mark means an inactive call. For some of these results: Results with a measured potency or affinity are listed apart. The list shows a part of the results. Active and inactive are the calls of the source.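 The calls were made as follows, unless noted: active = compound raising the membrane signal above positive-control mean plus 3 SD in both repeats, and a primary screen hit; inactive = the rest.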
What was measured:
[1] = parental CHO-K1 cell activation, no KCNQ2 – FluxOR thallium flux, duplicate, counter-screen for KCNQ2 potentiator project, confirmation (AID 2282;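 active = signal rise of at least 3 SD above the untreated control mean, in both duplicate wells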;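 also: counter screen of KCNQ2 potentiator hits so any rise reflects channel-independent effects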); settings: parental CHO-K1 cells, FluxOR thallium flux fluorescence; at 10 µM; active compounds read high; zero = vehicle mean+3SD, 100% = vehicle-minus-blank window
[2] = target: Potassium voltage-gated channel subfamily KQT member 1 (Homo sapiens) (UniProt P51787); assay: KCNQ1 activation in stable CHO cells – cell-based, FluxOR thallium flux, selectivity assay for KCNQ2 potentiator project, confirmation (AID 2283;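 active = fluorescence ratio rise of at least 3 SD of vehicle wells above their mean, in both replicate wells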;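 also: 0% = vehicle mean plus 3 SD and 100% = vehicle minus unstimulated blank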); settings: FluxOR thallium flux fluorescence, at 10 µM, active compounds read high, beyond 3SD, as % of vehicle-control signal
[3] = target: Potassium voltage-gated channel subfamily KQT member 2 (Rattus norvegicus) (UniProt O88943); assay: KCNQ2 potassium channel activity enhancers – cell-based, CHO, FluxOR thallium flux, duplicate, confirmation (AID 2287;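 active = fluorescence ratio rising 3 SD or more over the vehicle control mean in both replicates, plus primary screen hit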;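 also: peak minus minimum thallium fluorescence divided by baseline after K/Tl stimulus; 0% = vehicle mean plus 3 SD and 100% = vehicle minus unstimulated blank difference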); settings: CHO-KCNQ2 cells, FluxOR thallium flux fluorescence; at 10 µM; active compounds read high
[4] = test system: TRPC4 beta (transient receptor potential cation channel C4), mouse; assay: TRPC4 cation channel opening, retest – cell-based, Fluo4 calcium, HEK293 TRPC4beta/mu-opioid, duplicates, 10 µM, confirmation (AID 2426;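 active = fluorescence ratio normalized to control raised more than 50% in primary screen plus both repeat runs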;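 as to activation: percent rise of integrated ratio over buffer wells lacking compound which define 0%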); settings: Fluo4 calcium fluorescence, at 10 µM; active compounds read high
[5] = test system: transient receptor potential cation channel C4 beta (TRPC4), mouse; assay: TRPC4 cation channel opening, second retest – cell-based, second round, Fluo4, HEK293 TRPC4beta/mu-opioid, 1 µM, confirmation (AID 2461;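 active = primary screen active and over 50% activation in each of two duplicate runs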); settings: Fluo4 calcium fluorescence, at 1 µM; active compounds read high
[6] = test system: TRPC4 (transient receptor potential cation channel C4 beta), mouse; assay: potentiation of DAMGO EC20 TRPC4 response – cell-based, second round, Fluo-4, HEK293 TRPC4beta/mu-opioid, 1 µM, confirmation (AID 2554;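 active = primary screen hit whose fluorescence ratio, in both repeats, exceeds the weak agonist control mean by 3 SD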); settings: DAMGO EC20, Fluo-4 calcium flux, at 1 µM; active compounds read high
[7] = test system: TRPC4 beta (transient receptor potential cation channel C4), mouse; assay: potentiation of DAMGO EC20 TRPC4 response – cell-based, Fluo-4, HEK293 TRPC4beta/mu-opioid, confirmation (AID 2555;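 active = primary screen hit whose calcium fluorescence ratio, in both repeats, exceeds the weak agonist control mean by 3 SD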); settings: DAMGO EC20, Fluo-4 calcium flux, at 10 µM; active compounds read high
[8] = target: Short transient receptor potential channel 4 (Mus musculus) (UniProt Q9QUQ5); assay: blockers of DAMGO-evoked TRPC4 calcium flux – cell-based, Fluo4, HEK293 TRPC4beta/mu-opioid, confirmation (AID 2636;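 active = calcium signal cut by more than 3 SD below the full-agonist control yet still positive, in both repeats and the earlier primary screen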); settings: at 10 µM; active compounds read high
[9] = target: Short transient receptor potential channel 4 (Mus musculus) (UniProt Q9QUQ5); assay: blockers of DAMGO-evoked TRPC4 calcium flux – cell-based, second round, Fluo4, HEK293 TRPC4beta/mu-opioid, 1 µM, confirmation (AID 2637;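 active = calcium signal ratio cut to more than 3 SD under the fully stimulated control mean yet still positive, in both repeats and the primary screen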); settings: at 1 µM; active compounds read high
[10] = target: Short transient receptor potential channel 4 (Mus musculus) (UniProt Q9QUQ5); assay: calcium entry via TRPC4 opening agents – cell-based, HEK293 TRPC4/mu-opioid, Fluo-4 calcium, dose response (AID 434937;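 active = primary screen activator hit with a dose response curve and TRPC4 channel activation at any tested dose; inactive = no activation, no dose response, or not a primary hit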)
[11] = target: Short transient receptor potential channel 4 (Mus musculus) (UniProt Q9QUQ5); assay: potentiation of DAMGO-evoked TRPC4 calcium signal – cell-based, HEK293 TRPC4/mu-opioid, Fluo-4 calcium, EC20 DAMGO, dose response (AID 434941;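 active = earlier screen potentiator hit that boosts the TRPC4 ion channel at some dose, with a dose response; inactive = no potentiation, no dose response, or not a prior hit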;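 also: calcium entry triggered by an EC20 dose of DAMGO at the co-expressed mu-opioid receptor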)
[12] = target: Short transient receptor potential channel 4 (Mus musculus) (UniProt Q9QUQ5); assay: block of DAMGO-driven TRPC4 calcium entry – cell-based, HEK293 TRPC4/mu-opioid, Fluo-4 calcium, dose response (AID 434942;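 active = primary screen inhibitor hit that blocks the TRPC4 channel at some tested dose, yielding a dose curve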)
[13] = target: Short transient receptor potential channel 6 (Mus musculus) (UniProt Q61143); assay: TRPC6 blockade by TRPC4 inhibitor hits – cell-based, HEK293, membrane potential dye, duplicate, selectivity assay for TRPC4 inhibitor project, confirmation (AID 434948;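 active = active in primary screen and both duplicates, each dropping signal beyond three positive-control SD with fluorescence still positive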); settings: HEK293 TRPC6, membrane potential dye fluorescence, at 10 µM, stimulated with maximal-effect acetylcholine; active compounds read high
[14] = target: Short transient receptor potential channel 6 (Mus musculus) (UniProt Q61143); assay: TRPC6 opening by TRPC4 activator hits – cell-based, HEK293, membrane potential dye, duplicate, selectivity assay for TRPC4 activator project, confirmation (AID 434950;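 active = membrane potential signal rise above negative control mean plus 3 SD in both duplicates, also active in the earlier TRPC4 screen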;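 as to activation: 0% = buffer only wells and 100% = acetylcholine maximal-effect wells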); settings: HEK293 TRPC6, membrane potential fluorescence, at 10 µM; activation: active compounds read high; outcome: activation
[15] = target: Short transient receptor potential channel 6 (Mus musculus) (UniProt Q61143); assay: positive modulators of mouse TRPC6 channel – HEK293 cells, membrane potential dye, duplicate, selectivity assay for TRPC4 potentiator project, confirmation (AID 434952); settings: HEK293 TRPC6, membrane potential dye fluorescence, at 10 µM, maximal acetylcholine added after compound; active compounds read high
[16] = target: Short transient receptor potential channel 4 (Mus musculus) (UniProt Q9QUQ5); assay: calcium flux activators in TRPC4/5HT1a cells, counter-screen for TRPC4 activator project, cell-based, second counter screen, HEK293 TRPC4/5HT1a, Fluo-4 (AID 434977;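 active = calcium signal rise above buffer-control mean plus 5 SD in both duplicates, and also a hit in the primary screen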;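 as to activation: plate controls were assay buffer for no effect and maximal serotonin response for full effect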); settings: Fluo-4 calcium flux, at 10 µM; active compounds read high
[17] = serotonin-gated TRPC4 signal block – cell-based, second counter screen, HEK293 TRPC4/5HT1a, Fluo-4, counter-screen for TRPC4 inhibitor project, confirmation (AID 434978;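 active = primary screen active whose calcium signal fell more than 3 SD beyond the full-serotonin control mean in both duplicate plates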;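 also: serotonin given first at submaximal then at maximal dose after compound preincubation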); settings: Fluo-4 calcium flux, at 10 µM, serotonin added to trigger calcium flux; active compounds read high
[18] = test system: TRPC4 (mouse), co-expressed with 5HT1a in HEK293; assay: enhancement of serotonin-evoked TRPC4 response – cell-based, second counter screen, HEK293 TRPC4/5HT1a, Fluo-4, counter-screen for TRPC4 potentiator project, confirmation (AID 434979;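 active = signal rise over 3 SD above mean of control wells given weak agonist, in both repeats and first screen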); settings: Fluo-4 calcium flux, at 10 µM, serotonin added at its EC20 dose; active compounds read high
[19] = nonspecific calcium rise without TRPC4 – cell-based, HEK293 mu-opioid receptor line, counter-screen for TRPC4 activator project, confirmation (AID 449723;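 active = hit in primary screen, with calcium signal over 5 SD above buffer well mean in both duplicates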;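 also: counter screen cells carry the mu-opioid receptor alone and lack TRPC4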); settings: HEK293 mu-opioid cells, Fluo-4 calcium fluorescence, at 10 µM; active compounds read high
[20] = nonspecific potentiation of DAMGO calcium response – cell-based, HEK293 mu-opioid receptor line, counter-screen for TRPC4 allosteric potentiator project, confirmation (AID 449724;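 active = calcium signal rise more than 3 SD above the low-dose agonist control mean, in both duplicate plates and the primary screen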); settings: HEK293 mu-opioid receptor cells, Fluo-4 calcium flux, at 10 µM, compound added before EC20 DAMGO stimulus; active compounds read high

Chain of Potassium voltage-gated channel subfamily KQT member 2 (Rattus norvegicus) (O88943 whole entry, looked up): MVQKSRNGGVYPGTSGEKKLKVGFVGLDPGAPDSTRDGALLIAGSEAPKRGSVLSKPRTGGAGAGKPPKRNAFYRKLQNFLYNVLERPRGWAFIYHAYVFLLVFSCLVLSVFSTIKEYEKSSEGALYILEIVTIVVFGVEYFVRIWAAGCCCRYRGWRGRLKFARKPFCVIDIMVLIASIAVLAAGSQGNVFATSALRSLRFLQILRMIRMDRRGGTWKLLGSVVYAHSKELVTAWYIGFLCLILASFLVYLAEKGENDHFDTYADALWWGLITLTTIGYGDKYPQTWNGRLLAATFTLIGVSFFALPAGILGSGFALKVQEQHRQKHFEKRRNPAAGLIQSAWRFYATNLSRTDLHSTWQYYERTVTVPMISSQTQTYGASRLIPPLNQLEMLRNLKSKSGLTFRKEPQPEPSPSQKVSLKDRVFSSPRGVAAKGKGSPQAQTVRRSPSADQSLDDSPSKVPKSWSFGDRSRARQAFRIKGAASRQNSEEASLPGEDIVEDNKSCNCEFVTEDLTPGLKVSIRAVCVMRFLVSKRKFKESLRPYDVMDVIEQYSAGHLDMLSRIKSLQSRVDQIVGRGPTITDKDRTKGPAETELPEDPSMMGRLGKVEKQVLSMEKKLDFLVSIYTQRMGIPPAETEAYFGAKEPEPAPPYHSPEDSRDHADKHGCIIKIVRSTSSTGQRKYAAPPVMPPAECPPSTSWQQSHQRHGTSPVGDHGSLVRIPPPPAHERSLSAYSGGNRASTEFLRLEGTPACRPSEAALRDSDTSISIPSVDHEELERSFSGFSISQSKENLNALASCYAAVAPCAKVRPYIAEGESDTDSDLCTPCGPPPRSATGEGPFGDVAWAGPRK
Chain of Short transient receptor potential channel 4 (Mus musculus) (Q9QUQ5 whole entry, looked up): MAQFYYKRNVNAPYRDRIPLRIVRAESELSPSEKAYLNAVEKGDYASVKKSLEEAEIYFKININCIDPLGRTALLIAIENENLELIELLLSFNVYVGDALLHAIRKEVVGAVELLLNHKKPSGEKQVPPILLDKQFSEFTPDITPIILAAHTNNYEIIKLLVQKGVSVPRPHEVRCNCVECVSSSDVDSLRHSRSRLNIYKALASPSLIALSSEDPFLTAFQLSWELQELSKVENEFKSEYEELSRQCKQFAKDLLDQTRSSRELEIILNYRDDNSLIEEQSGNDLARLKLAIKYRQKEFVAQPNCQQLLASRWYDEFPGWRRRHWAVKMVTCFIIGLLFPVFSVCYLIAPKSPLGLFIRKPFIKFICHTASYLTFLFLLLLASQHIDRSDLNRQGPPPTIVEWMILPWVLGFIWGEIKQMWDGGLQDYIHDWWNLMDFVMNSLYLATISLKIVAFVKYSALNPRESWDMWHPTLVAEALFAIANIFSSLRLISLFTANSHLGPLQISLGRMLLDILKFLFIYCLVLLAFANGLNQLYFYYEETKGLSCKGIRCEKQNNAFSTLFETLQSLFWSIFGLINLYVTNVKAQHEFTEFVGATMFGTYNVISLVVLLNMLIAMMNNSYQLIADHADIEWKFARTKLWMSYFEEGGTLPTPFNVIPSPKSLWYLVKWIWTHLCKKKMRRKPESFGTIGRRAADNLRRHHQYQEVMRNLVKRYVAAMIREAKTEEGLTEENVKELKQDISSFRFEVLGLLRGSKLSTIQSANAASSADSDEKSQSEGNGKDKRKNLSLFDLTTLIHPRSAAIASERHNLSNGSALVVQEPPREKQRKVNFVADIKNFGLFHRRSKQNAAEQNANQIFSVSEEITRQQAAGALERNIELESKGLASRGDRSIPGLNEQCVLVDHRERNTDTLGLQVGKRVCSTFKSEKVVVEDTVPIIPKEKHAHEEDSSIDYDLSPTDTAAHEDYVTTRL
Chain of Short transient receptor potential channel 6 (Mus musculus) (Q61143 whole entry, looked up): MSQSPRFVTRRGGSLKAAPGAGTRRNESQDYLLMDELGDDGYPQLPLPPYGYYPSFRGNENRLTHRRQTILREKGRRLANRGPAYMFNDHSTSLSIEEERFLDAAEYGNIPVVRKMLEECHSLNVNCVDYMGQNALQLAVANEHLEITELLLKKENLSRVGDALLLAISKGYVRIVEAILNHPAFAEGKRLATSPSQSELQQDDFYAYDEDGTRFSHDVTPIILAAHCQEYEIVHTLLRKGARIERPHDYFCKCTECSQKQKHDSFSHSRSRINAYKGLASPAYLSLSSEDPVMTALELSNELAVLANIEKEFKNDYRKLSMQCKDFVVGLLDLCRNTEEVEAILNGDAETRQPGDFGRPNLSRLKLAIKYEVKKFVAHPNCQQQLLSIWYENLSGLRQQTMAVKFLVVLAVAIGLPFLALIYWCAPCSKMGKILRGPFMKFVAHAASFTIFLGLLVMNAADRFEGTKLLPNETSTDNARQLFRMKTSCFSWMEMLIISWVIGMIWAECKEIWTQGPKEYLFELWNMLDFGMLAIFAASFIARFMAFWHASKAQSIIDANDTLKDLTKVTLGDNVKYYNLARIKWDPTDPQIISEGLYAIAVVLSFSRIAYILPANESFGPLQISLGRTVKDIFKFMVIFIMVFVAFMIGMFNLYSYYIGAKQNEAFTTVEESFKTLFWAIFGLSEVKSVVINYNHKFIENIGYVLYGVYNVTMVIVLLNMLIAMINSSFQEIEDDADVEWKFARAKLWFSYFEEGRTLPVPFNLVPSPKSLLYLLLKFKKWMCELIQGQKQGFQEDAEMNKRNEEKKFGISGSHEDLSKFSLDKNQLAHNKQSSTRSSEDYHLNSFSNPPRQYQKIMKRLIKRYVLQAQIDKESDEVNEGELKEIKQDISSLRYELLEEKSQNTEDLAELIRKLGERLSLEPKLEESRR
Chain of Potassium voltage-gated channel subfamily KQT member 1 (Homo sapiens) (P51787 whole entry, looked up): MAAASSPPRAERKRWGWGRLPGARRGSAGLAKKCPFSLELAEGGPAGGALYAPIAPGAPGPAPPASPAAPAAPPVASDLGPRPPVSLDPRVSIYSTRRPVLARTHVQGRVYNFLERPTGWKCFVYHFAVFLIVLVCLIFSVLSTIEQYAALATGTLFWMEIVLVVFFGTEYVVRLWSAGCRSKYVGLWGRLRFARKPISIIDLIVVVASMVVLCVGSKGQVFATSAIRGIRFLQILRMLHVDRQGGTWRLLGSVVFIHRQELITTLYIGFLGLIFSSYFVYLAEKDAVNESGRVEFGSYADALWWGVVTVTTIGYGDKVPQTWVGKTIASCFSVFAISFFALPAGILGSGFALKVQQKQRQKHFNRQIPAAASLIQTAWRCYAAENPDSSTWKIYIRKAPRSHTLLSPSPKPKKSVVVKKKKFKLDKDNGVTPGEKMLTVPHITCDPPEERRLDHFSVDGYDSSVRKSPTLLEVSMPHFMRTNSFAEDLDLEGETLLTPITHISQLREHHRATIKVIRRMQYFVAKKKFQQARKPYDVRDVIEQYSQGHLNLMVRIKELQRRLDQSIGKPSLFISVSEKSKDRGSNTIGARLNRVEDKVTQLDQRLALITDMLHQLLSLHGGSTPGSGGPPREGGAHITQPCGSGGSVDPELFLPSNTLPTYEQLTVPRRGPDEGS

Compound: Oc1c(Cl)cc(Cl)c(Cl)c1Cc1c(O)c(Cl)cc(Cl)c1Cl
- activity increase over 3SD of controls [1]: 45% (active)
- activation over 3SD threshold [2]: -3.6%
- potentiation, less the hit threshold [3]: 112% (active)

Compound: CC(Sc1nc2sc3c(c2c(=O)n1-c1ccccc1)CCCC3)C(=O)O (centres undefined)
- outcome [4]: inactive
- outcome [5]: inactive
- outcome [6]: inactive
- potentiation [7]: 12% (active)
- outcome [8]: inactive
- outcome [9]: inactive
- outcome [10]: inactive
- outcome [11]: inactive
- outcome [12]: inactive
- outcome [13]: inactive
- outcome [14]: inactive
- outcome [15]: inactive
- outcome [16]: inactive
- outcome [17]: inactive
- potentiation [18]: 22.2% (active)
- outcome [19]: inactive
- outcome [20]: inactive

Compound: O=C1CCSc2ccc(Cl)cc2N1Cc1ccc(Cl)cc1
- outcome [4]: inactive
- outcome [5]: inactive
- outcome [6]: inactive
- outcome [7]: inactive
- outcome [8]: inactive
- outcome [9]: inactive
- outcome [10]: inactive
- outcome [11]: inactive
- outcome [12]: inactive
- outcome [13]: inactive
- outcome [14]: inactive
- outcome [15]: inactive
- outcome [16]: inactive
- outcome [17]: inactive
- outcome [18]: inactive
- outcome [19]: inactive
- outcome [20]: inactive

Compound: C/C(=N\N1CCN(C)CC1)c1ccc(Cl)c(Cl)c1
- outcome [4]: inactive
- outcome [5]: inactive
- outcome [6]: inactive
- outcome [7]: inactive
- outcome [8]: inactive
- outcome [9]: inactive
- outcome [10]: inactive
- outcome [11]: inactive
- outcome [12]: inactive
- outcome [13]: inactive
- outcome [14]: inactive
- outcome [15]: inactive
- outcome [16]: inactive
- outcome [17]: inactive
- potentiation [18]: 13.3% (active)
- outcome [19]: inactive
- outcome [20]: inactive

Compound: O=c1c2cc(Br)ccc2nc(-c2cccc(Cl)c2)n1O
- activity increase over 3SD of controls [1]: -14.4%
- activation over 3SD threshold [2]: 68.1% (active)
- potentiation, less the hit threshold [3]: 84.4% (active)
- activation [4]: 223% (active)
- outcome [5]: inactive
- outcome [6]: inactive
- outcome [7]: inactive
- outcome [8]: inactive
- outcome [9]: inactive
- outcome [11]: inactive
- outcome [12]: inactive
- outcome [13]: inactive
- activation [14]: 38.5% (active)
- outcome [15]: inactive
- activation [16]: 63.4% (active)
- outcome [17]: inactive
- outcome [18]: inactive
- activation [19]: 20.3% (active)
- outcome [20]: inactive

Compound: CCc1nc2ccccc2n1Cc1ccccc1F
- outcome [4]: inactive
- outcome [5]: inactive
- outcome [6]: inactive
- outcome [7]: inactive
- outcome [8]: inactive
- outcome [9]: inactive
- outcome [10]: inactive
- outcome [11]: inactive
- outcome [12]: inactive
- outcome [13]: inactive
- outcome [14]: inactive
- outcome [15]: inactive
- outcome [16]: inactive
- outcome [17]: inactive
- outcome [18]: inactive
- outcome [19]: inactive
- outcome [20]: inactive

Compound: COC(=O)/C=C1\SC(=NC(=O)c2cccc(Cl)c2)NC1=O
- outcome [4]: inactive
- outcome [5]: inactive
- outcome [6]: inactive
- outcome [7]: inactive
- inhibition [8]: 76% (active)
- outcome [9]: inactive
- outcome [10]: inactive
- outcome [11]: inactive
- outcome [12]: inactive
- outcome [13]: inactive
- outcome [14]: inactive
- outcome [15]: inactive
- outcome [16]: inactive
- outcome [17]: inactive
- outcome [18]: inactive
- outcome [19]: inactive
- outcome [20]: inactive

Compound: CN(C)CCCn1c(=O)n(CCc2ccccc2)c(=O)c2c3c(sc21)CCCCC3
- outcome [4]: inactive
- outcome [5]: inactive
- outcome [6]: inactive
- outcome [7]: inactive
- outcome [8]: inactive
- outcome [9]: inactive
- outcome [10]: inactive
- outcome [11]: inactive
- outcome [12]: inactive
- outcome [13]: inactive
- outcome [14]: inactive
- outcome [15]: inactive
- outcome [16]: inactive
- outcome [17]: inactive
- outcome [18]: inactive
- outcome [19]: inactive
- outcome [20]: inactive

Compound: CCCc1ccc(OCc2ccc(C(=O)N3CCSCC3)o2)cc1
- outcome [4]: inactive
- outcome [5]: inactive
- outcome [6]: inactive
- potentiation [7]: 36% (active)
- outcome [8]: inactive
- outcome [9]: inactive
- outcome [10]: inactive
- outcome [11]: inactive
- outcome [12]: inactive
- outcome [13]: inactive
- outcome [14]: inactive
- outcome [15]: inactive
- outcome [16]: inactive
- outcome [17]: inactive
- potentiation [18]: 30.2% (active)
- outcome [19]: inactive
- outcome [20]: inactive

Compound: Fc1cc(F)c2nc(Nc3nc4c(F)cccc4s3)sc2c1
- activity increase over 3SD of controls [1]: -5.6%
- activation over 3SD threshold [2]: -15.7%
- potentiation, less the hit threshold [3]: 20.5% (active)

Compound: CCn1c2ccccc2c2cc(NC(=O)CN3CCCC3)ccc21
- outcome [4]: inactive
- outcome [5]: inactive
- outcome [6]: inactive
- potentiation [7]: 33% (active)
- outcome [8]: inactive
- outcome [9]: inactive
- outcome [10]: inactive
- outcome [11]: inactive
- outcome [12]: inactive
- outcome [13]: inactive
- outcome [14]: inactive
- outcome [15]: inactive
- outcome [16]: inactive
- outcome [17]: inactive
- potentiation [18]: 11.8% (active)
- outcome [19]: inactive
- outcome [20]: inactive

Compound: COc1cccc(NC(=O)COc2c(F)c(F)c(C(F)(F)F)c(F)c2F)c1
- outcome [4]: inactive
- outcome [5]: inactive
- outcome [6]: inactive
- outcome [7]: inactive
- outcome [8]: inactive
- outcome [9]: inactive
- outcome [10]: inactive
- outcome [11]: inactive
- outcome [12]: inactive
- outcome [13]: inactive
- outcome [14]: inactive
- outcome [15]: inactive
- outcome [16]: inactive
- outcome [17]: inactive
- outcome [18]: inactive
- outcome [19]: inactive
- outcome [20]: inactive

Compound: COc1ccccc1CNCc1cc(Br)ccc1OC
- outcome [4]: inactive
- outcome [5]: inactive
- outcome [6]: inactive
- outcome [7]: inactive
- outcome [8]: inactive
- outcome [9]: inactive
- outcome [10]: inactive
- outcome [11]: inactive
- outcome [12]: inactive
- outcome [13]: inactive
- outcome [14]: inactive
- outcome [15]: inactive
- outcome [16]: inactive
- outcome [17]: inactive
- outcome [18]: inactive
- outcome [19]: inactive
- outcome [20]: inactive

Compound: COc1cc(/C=C2/SC(=O)NC2=O)ccc1OCc1ccccc1
- outcome [4]: inactive
- outcome [5]: inactive
- outcome [6]: inactive
- outcome [7]: inactive
- outcome [8]: inactive
- outcome [9]: inactive
- outcome [10]: inactive
- outcome [11]: inactive
- outcome [12]: inactive
- outcome [13]: inactive
- outcome [14]: inactive
- outcome [15]: inactive
- outcome [16]: inactive
- outcome [17]: inactive
- outcome [18]: inactive
- outcome [19]: inactive
- outcome [20]: inactive

Compound: COc1ccccc1C(=O)NNC1=C(C(=O)C(F)(F)F)CCC1
- activation [4]: 58% (active)
- outcome [5]: inactive
- outcome [6]: inactive
- outcome [7]: inactive
- outcome [8]: inactive
- outcome [9]: inactive
- outcome [10]: inactive
- outcome [11]: inactive
- outcome [12]: inactive
- outcome [13]: inactive
- outcome [14]: inactive
- outcome [15]: inactive
- activation [16]: 11% (active)
- outcome [17]: inactive
- outcome [18]: inactive
- outcome [19]: inactive
- outcome [20]: inactive

Source: PubChem BioAssay
